The values that follow come from the supplement of paper PMC6992640.

The subject of the assay is HCI01 (cells of a triple-negative basal-like breast cancer xenograft). Description: cell viability of combination (% of vehicle); higher = less cytotoxic. The settings on record: 1 µM; 72 h; partner dose: 10 nM. The protocol:
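PDX cells were treated for 72 h with each drug at 1 µM plus carfilzomib (10 nM; 100 nM for WHIM2). Luciferase viability is expressed as percent of vehicle.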
As to `O=C(c1ccc(F)c(F)c1Nc1ccc(I)cc1F)N1CC(O)(C2CCCCN2)C1` (configuration not stated) [Cobimetinib] + CC(C)C[C@H](NC(=O)[C@H](CCc1ccccc1)NC(=O)CN1CCOCC1)C(=O)N[C@@H](Cc1ccccc1)C(=O)N[C@@H](CC(C)C)C(=O)[C@@]1(C)CO1 [Carfilzomib], the “cell viability of combination” value came out at 65.6. In the case of `COc1cc(C(=O)O)ccc1NC(=O)C1NC(CC(C)(C)C)C(C#N)(c2ccc(Cl)cc2F)C1c1cccc(Cl)c1F` (configuration not stated) + CC(C)C[C@H](NC(=O)[C@H](CCc1ccccc1)NC(=O)CN1CCOCC1)C(=O)N[C@@H](Cc1ccccc1)C(=O)N[C@@H](CC(C)C)C(=O)[C@@]1(C)CO1 [Carfilzomib] it was 79.1. In the case of `CC(=O)C1(O)Cc2c(O)c3c(c(O)c2C(OC2CC(N)C(O)C(C)O2)C1)C(=O)c1ccccc1C3=O.Cl` (configuration not stated) [Idarubicin HCl] + CC(C)C[C@H](NC(=O)[C@H](CCc1ccccc1)NC(=O)CN1CCOCC1)C(=O)N[C@@H](Cc1ccccc1)C(=O)N[C@@H](CC(C)C)C(=O)[C@@]1(C)CO1 [Carfilzomib] it was 187; in that of `CN(C)CC=CC(=O)Nc1cc2c(Nc3ccc(F)c(Cl)c3)ncnc2cc1OC1CCOC1.O=C(O)C=CC(=O)O.O=C(O)C=CC(=O)O` (configuration not stated) [Afatinib dimaleate] + CC(C)C[C@H](NC(=O)[C@H](CCc1ccccc1)NC(=O)CN1CCOCC1)C(=O)N[C@@H](Cc1ccccc1)C(=O)N[C@@H](CC(C)C)C(=O)[C@@]1(C)CO1 [Carfilzomib], 86.1; in that of `Nc1ncn(C2OC(CO)C(O)C2O)c(=O)n1` (configuration not stated) [5-Azacytidine] + CC(C)C[C@H](NC(=O)[C@H](CCc1ccccc1)NC(=O)CN1CCOCC1)C(=O)N[C@@H](Cc1ccccc1)C(=O)N[C@@H](CC(C)C)C(=O)[C@@]1(C)CO1 [Carfilzomib], 75.9. In the case of `O=C1C=CC=CC1=C1NC(=C2C=CC=CC2=O)N(c2ccc(C(=O)O)cc2)N1` [Deferasirox] + CC(C)C[C@H](NC(=O)[C@H](CCc1ccccc1)NC(=O)CN1CCOCC1)C(=O)N[C@@H](Cc1ccccc1)C(=O)N[C@@H](CC(C)C)C(=O)[C@@]1(C)CO1 [Carfilzomib] it was 67.8. For the compound `CC(C)(C)NC(=O)C1CC2CCCCC2CN1CC(O)C(Cc1ccccc1)NC(=O)C(CC(N)=O)NC(=O)c1ccc2ccccc2n1.CS(=O)(=O)O` (configuration not stated) [Saquinavir mesylate] + CC(C)C[C@H](NC(=O)[C@H](CCc1ccccc1)NC(=O)CN1CCOCC1)C(=O)N[C@@H](Cc1ccccc1)C(=O)N[C@@H](CC(C)C)C(=O)[C@@]1(C)CO1 [Carfilzomib], the “cell viability of combination” value amounted to 79.5. For the compound `CC1=C(C(=O)OC(C)C)C(c2cccc([N+](=O)[O-])c2)C(C(=O)OC2CN(C(c3ccccc3)c3ccccc3)C2)=C(N)N1` (configuration not stated) [Azelnidipine] + CC(C)C[C@H](NC(=O)[C@H](CCc1ccccc1)NC(=O)CN1CCOCC1)C(=O)N[C@@H](Cc1ccccc1)C(=O)N[C@@H](CC(C)C)C(=O)[C@@]1(C)CO1 [Carfilzomib], the “cell viability of combination” value came to 112. In the case of `Cl.Nc1ccn(C2OC(CO)C(O)C2O)c(=O)n1` (configuration not stated) [Cytarabine hydrochloride] + CC(C)C[C@H](NC(=O)[C@H](CCc1ccccc1)NC(=O)CN1CCOCC1)C(=O)N[C@@H](Cc1ccccc1)C(=O)N[C@@H](CC(C)C)C(=O)[C@@]1(C)CO1 [Carfilzomib] it was 65.5; in that of `CC(C)c1nc(CN(C)C(=O)NC(C(=O)NC(Cc2ccccc2)CC(O)C(Cc2ccccc2)NC(=O)OCc2cncs2)C(C)C)cs1` (configuration not stated) [Ritonavir] + CC(C)C[C@H](NC(=O)[C@H](CCc1ccccc1)NC(=O)CN1CCOCC1)C(=O)N[C@@H](Cc1ccccc1)C(=O)N[C@@H](CC(C)C)C(=O)[C@@]1(C)CO1 [Carfilzomib], 73; in that of `CCCCCCCCCCCC1=C(O)C(=O)C=C(O)C1=O` [Embelin] + CC(C)C[C@H](NC(=O)[C@H](CCc1ccccc1)NC(=O)CN1CCOCC1)C(=O)N[C@@H](Cc1ccccc1)C(=O)N[C@@H](CC(C)C)C(=O)[C@@]1(C)CO1 [Carfilzomib], 71.1. The result for `Clc1ccc(COC(Cn2ccnc2)c2ccc(Cl)cc2Cl)c(Cl)c1.O=[N+]([O-])O` (configuration not stated) [Miconazole Nitrate] + CC(C)C[C@H](NC(=O)[C@H](CCc1ccccc1)NC(=O)CN1CCOCC1)C(=O)N[C@@H](Cc1ccccc1)C(=O)N[C@@H](CC(C)C)C(=O)[C@@]1(C)CO1 [Carfilzomib] reads 87.1.
